{
  "source": "PubChem BioAssay AID1117361",
  "about": "(Southern Research Institute, 2015)",
  "note": "In all, about 3,600 compounds went through this assay and about 900 (25%) were called active. How the calls were made is not given here. The list is a sample of the results. Measured potencies and affinities stand elsewhere.",
  "data": [
    {"biological_target": "Protein Tat (Human immunodeficiency virus type 1 group M subtype B (isolate HXB2)) (UniProt P04608)", "experiment": "inhibitors of Tat binding to TAR RNA, dose response, counter-screen for Vif-APOBEC3G degradation inhibitor project, biochemical, fluorescence polarization, FAM-labeled TAR RNA (AID 1117361)", "conditions": "outcome: at 100 µM (top of the series) unless noted; series mostly up to 100 µM", "values": [
      {"compound": "CCOC(=O)C1=C(CNCCc2ccc(Cl)cc2)NC(=O)NC1c1ccc2c(c1)OCO2", "note": "(stereo not drawn)", "outcome": "inactive"},
      {"compound": "CCSc1nnc(NC(=O)c2ccc3ccccc3n2)s1", "outcome": "inactive"},
      {"compound": "Cc1cc(C)n(-c2nc(Nc3ccccc3C(F)(F)F)nc(-n3nc(C)cc3C)n2)n1", "outcome": "inactive"},
      {"compound": "O=C(CSc1ccc2nnc(-c3cccnc3)n2n1)NCC1CCCO1", "note": "(stereo not drawn)", "outcome": "inactive"},
      {"compound": "Cc1c(NC(=O)/C(C#N)=C/C2CC=CCC2)c(=O)n(-c2ccccc2)n1C", "note": "(stereo not drawn)", "outcome": "inactive"},
      {"compound": "O=C(c1ccccc1Cl)N(C(=O)c1ccccc1Cl)c1nccc(-c2cccs2)n1", "outcome": "inactive"},
      {"compound": "O=[N+]([O-])c1ccc(/C=N/Nc2nc(N3CCCC3)nc(N3CCCC3)n2)o1", "outcome": "inactive"},
      {"compound": "Cc1ccccc1Cn1cc(NC(=O)c2cc(C3CC3)on2)cn1", "outcome": "inactive"},
      {"compound": "CCOC(=O)N1CCN(C(=O)C2CCCN(S(=O)(=O)c3ccc(C)cc3)C2)CC1", "note": "(stereo not drawn)", "outcome": "inactive"},
      {"compound": "CCN1CCN(c2ccc(S(=O)(=O)N3CCCCC3)cc2NC(=O)Cc2ccc(Cl)c(Cl)c2)CC1", "outcome": "inactive"},
      {"compound": "Clc1ccc(Nc2nc(C3CC3)cs2)cc1", "outcome": "inactive"},
      {"compound": "CCN(c1cccc(C)c1)S(=O)(=O)c1cnc[nH]1", "outcome": "inactive"},
      {"compound": "Cn1nc(-c2ccc(Cl)cc2)c2cc(C(=O)N3CCN(C(=O)c4ccco4)CC3)sc21", "outcome": "inactive"},
      {"compound": "Cn1nc(-c2ccc(Cl)cc2)c2cc(C(=O)NCCCN3CCOCC3)sc21", "outcome": "inactive"},
      {"compound": "O=C(O)CC(Cn1cnnn1)c1ccccc1", "note": "(stereo not drawn)", "outcome": "inactive"},
      {"compound": "COc1ccc(Cl)cc1N(C)C(=O)CCNC(=O)Cn1cnc2ccccc2c1=O", "outcome": "inactive"},
      {"compound": "Cc1csc(=O)n1CC(=O)OCC(=O)c1ccc(Br)cc1", "outcome": "inactive"},
      {"compound": "CCOc1cccc(CN2CCCC(C(=O)Nc3cccc(-n4cccn4)c3)C2)c1", "note": "(stereo not drawn)", "outcome": "inactive"},
      {"compound": "CC(=O)Nc1ccc(S(=O)(=O)Nc2nnc(C(C)C)s2)cc1", "outcome": "inactive"},
      {"compound": "CSc1nc(N2CCOCC2)c2c(c1C#N)CC(C)(C)OC2", "outcome": "inactive"},
      {"compound": "N#Cc1nc(-c2ccco2)oc1N1CCN(c2ccccc2)CC1", "outcome": "inactive"},
      {"compound": "CCOc1cc(S(=O)(=O)N(CC)CC)c(OCC)cc1-n1cnnn1", "outcome": "inactive"},
      {"compound": "Cc1nnc(NC(=O)c2ccc(S(=O)(=O)N(C)Cc3ccccc3)cc2)o1", "outcome": "inactive"},
      {"compound": "CC1(C)CC(Nc2ccc(Nc3ccccc3)cc2)CC(C)(C)N1", "outcome": "inactive"},
      {"compound": "CCC1=C2CC[C@H]3C(=O)NC(=O)[C@H]3[C@H]2[C@@]2(Cc3ccccc3)C(=NCC(=O)OC)OC(=O)N2C1=O", "outcome": "inactive"},
      {"compound": "Nc1nc(Sc2ccc([N+](=O)[O-])c3nonc23)c2[nH]cnc2n1", "outcome": "inactive"},
      {"compound": "Nc1nc(SCc2nc3scc(-c4ccccc4)c3c(=O)[nH]2)n[nH]1", "outcome": "inactive"},
      {"compound": "S=c1[nH]nc(Cn2nnc3ccccc32)n1-c1ccccc1", "outcome": "inactive"},
      {"compound": "COc1ccccc1C(=O)Nc1ccc(-c2nnc(SCC(=O)O)n2C)cc1", "outcome": "inactive"},
      {"compound": "Cc1cc(C(=O)NNC(=O)CCC2CCCCC2)c(C)o1", "outcome": "inactive"},
      {"compound": "Cc1cc(/C=C2\\SC(=S)NC2=O)c(C)n1C", "outcome": "inactive"},
      {"compound": "CCOC(=O)c1c(-c2cccs2)csc1NC(=O)CC(C)C", "outcome": "inactive"},
      {"compound": "Cc1ccc(C(=O)N2CCN(c3ccccc3)CC2)cc1C", "outcome": "inactive"},
      {"compound": "Cc1c(C=O)c(C=O)c(C)n1Cc1ccccc1", "outcome": "inactive"},
      {"compound": "CC(=O)C1CCN(Cc2ccccc2)CC1", "outcome": "inactive"},
      {"compound": "Cc1ccc(-n2nc(C(=O)O)c3ccccc3c2=O)cc1C", "outcome": "inactive"},
      {"compound": "O=C(O)c1ccc(N2C(=O)c3cccnc3C2=O)cc1", "outcome": "inactive"},
      {"compound": "Cc1cc(/C=N/n2cnnc2)c(C)n1-c1cccc(Cl)c1", "outcome": "inactive"},
      {"compound": "O=C(OC(C(=O)NCc1cccs1)c1ccccc1Cl)c1ccco1", "note": "(stereo not drawn)", "outcome": "inactive"},
      {"compound": "O=S(=O)(c1cccc2ccccc12)n1nnc2ccccc21", "outcome": "inactive"},
      {"compound": "O=C(OCn1cncn1)c1ccc(Cl)cc1Cl", "outcome": "inactive"},
      {"compound": "CC(C)(C)OC(=O)N1CCC[C@H]1c1nnc(SC/C=C/c2ccccc2)o1", "outcome": "inactive"},
      {"compound": "Clc1ccc(C2=Nn3c(nnc3-c3cc(-c4ccccc4)n[nH]3)SC2)cc1", "outcome": "inactive"},
      {"compound": "O=C(O)c1ccc2c(c1)N(Cc1cccc(F)c1)C(=O)CS2", "outcome": "inactive"},
      {"compound": "Cc1cc(NS(=O)(=O)c2cc(Cl)sc2Cl)no1", "outcome": "inactive"},
      {"compound": "O=C(O)c1cc(-c2ccccc2)on1", "outcome": "inactive"},
      {"compound": "COc1ccc(C(=O)N2CCCC(C(=O)N3CCCCCC3)C2)cc1", "note": "(stereo not drawn)", "outcome": "inactive"},
      {"compound": "Cc1ccc(S(=O)(=O)N(C)CC(O)Cn2c3ccccc3c3ccccc32)cc1", "note": "(stereo not drawn)", "outcome": "inactive"},
      {"compound": "COc1cc(/C=C2/C(=O)N(c3ccc(Br)cc3)N=C2C)cc(OC)c1OC", "outcome": "inactive"},
      {"compound": "CC(=O)Nc1ccc(OCC(=O)N2CCc3ccccc3C2)cc1", "outcome": "inactive"},
      {"compound": "CCn1ncc(/C=C/C(=O)NCc2cn(C)nc2C)c1C", "outcome": "inactive"},
      {"compound": "Cn1c(=O)cc(SCC(=O)NCCCN2CCOCC2)c2ccccc21", "outcome": "inactive"},
      {"compound": "O=C(c1ccccc1)N1CCN(c2ccc(Cl)cc2)CC1", "outcome": "inactive"}
    ]}
  ]
}
